# Most compounds without a hit are left out; they make up all but 6% or so of the library.
# D1 ag – Allosteric Agonists of the Human D1 Dopamine Receptor: qHTS | 1% of 360,000 active | activation, % at 2 µM | D(1A) dopamine receptor (Homo sapiens), P21728 | HEK293 T-REx D1 cells, calcium flux, agonist mode; in the data active means activation above about 30%; further: 0% is about no effect
# Target sequence (P21728 whole entry, looked up): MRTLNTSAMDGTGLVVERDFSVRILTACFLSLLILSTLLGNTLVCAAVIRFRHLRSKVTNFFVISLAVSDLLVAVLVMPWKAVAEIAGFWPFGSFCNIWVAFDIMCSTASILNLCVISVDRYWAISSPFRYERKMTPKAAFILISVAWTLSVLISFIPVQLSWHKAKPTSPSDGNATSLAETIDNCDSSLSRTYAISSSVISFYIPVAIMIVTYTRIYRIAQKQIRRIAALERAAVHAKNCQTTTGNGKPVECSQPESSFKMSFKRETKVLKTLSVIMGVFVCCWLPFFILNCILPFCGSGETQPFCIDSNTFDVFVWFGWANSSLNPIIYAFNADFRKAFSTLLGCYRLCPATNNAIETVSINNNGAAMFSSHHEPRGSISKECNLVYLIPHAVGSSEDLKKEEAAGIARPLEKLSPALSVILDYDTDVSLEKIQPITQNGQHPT
#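 Inducible HEK293 T-REx D1 cells, force-coupled to calcium signalling, were plated at 4000 cells/well with tetracycline and held overnight at 30 C. After no-wash calcium dye loading, compound-evoked calcium rise over 180 s flagged agonists.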
# D1 potentiator – Potentiators of Human D1 Dopamine Receptor: qHTS. HEK293 TREx D1 cells, calcium flux, dopamine EC20 potentiation. potentiation, % at 10 µM. 0.036% of 360,000 active. D(1A) dopamine receptor (Homo sapiens), P21728; in the data active means potentiation above about 30%; further: 0% is about no effect
# DRD3 agonist – qHTS of D3 Dopamine Receptor Agonist: qHTS | 0.58% of 410,000 active | D(3) dopamine receptor (Homo sapiens), P35462 | max activation, % | D3R DiscoveRx beta-arrestin cells, luminescence, 90 min; in the data active means max activation above about 30%; further: 0% is about no effect
#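 Cells at 1500/well, incubated overnight, then treated with pinned compounds (dopamine as control) for 90 min at 37 degrees C. DiscoveRx reagent added for 30 - 60 minutes at room temperature; luminescence read.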
# D3 antag – qHTS of D3 Dopamine Receptor Antagonist: qHTS; D(3) dopamine receptor (Homo sapiens), P35462; D3R cells, DiscoveRx beta-arrestin luminescence, antagonist mode; stronger effect = lower value; 2.5% of 360,000 active; max response, negative = inhibition, %; in the data active means max response below about -50%; inconclusive means no clear call, values can overlap the other calls; further: on the % scale 0 is the no-effect control and ±100 the full control effect
#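 Cells expressing the human receptor were seeded at 1500 cells/well, incubated overnight at 37 degrees C in 5% CO2, then exposed to library compounds with dopamine controls for 90 minutes at 37 degrees C before luminescent detection.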
# D1 antag – Antagonist of Human D 1 Dopamine Receptor: qHTS; HEK293 TREx D1 cells, calcium flux, dopamine EC80; stronger effect = lower value; activity change, negative = inhibition, % at 10 µM; 3.2% of 360,000 active; in the data active means activity change below about -30%; further: on the % scale 0 is the no-effect control and ±100 the full control effect
#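 Kinetic fluorescence of a calcium dye serves as the read-out. D1-expressing Hek293 Trex cells, induced overnight at 30 C, are exposed to compound for 180 s before an EC80 dopamine addition, then read 180 s further.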
# Numbers without * were called inactive; ? = inconclusive; nt = no result shown.
SMILES,D1 ag,D1 potentiator,DRD3 agonist,D3 antag,D1 antag
CC1CS(=O)(=O)CCN1/N=C/c1ccc([N+](=O)[O-])o1 (stereo not drawn),nt,nt,5.9,nt,nt
Cc1ccc(CNC(=O)c2cccnc2Sc2cccc(Cl)c2)cc1,45.9*,-5.8,21.2,16.5,18.7
Cn1cccc1C(C#N)c1ncc(C(F)(F)F)cc1Cl (stereo not drawn),-0.4,-5.4,-4.3,?,-3.1
CC(Sc1nnc(NCc2ccccc2)s1)C(=O)Nc1ccc2c(c1)C(=O)c1ccccc1C2=O (stereo not drawn),3.7,-5.7,4.1,4.9,-33.1*
COc1ccc(CCNC(=S)Nc2cccc3ccccc23)cc1,4.7,-1.6,-1.4,12.6,-5.7
O=C(Nc1cccc(Br)c1)c1cc(-c2ccc3c(c2)OCCO3)on1,15.8,-1.9,-20.8,nt,-40.8*
O=C(COC(=O)C1CCN(S(=O)(=O)c2cc([N+](=O)[O-])ccc2Cl)CC1)Nc1ncc(Cl)cc1Cl,0.2,1.9,2.4,-12.9,-34.1*
COc1ccc(C(=O)NNC(=O)CN2CCC(n3nnc4cc(F)ccc43)CC2)cc1,1.4,3.4,-9.3,-2.3,-34.3*
COc1ccc(CCNC(=O)c2cc3c(s2)-c2c(C)cccc2OC3)c(OC)c1,4.5,-3.4,-5.0,nt,-7.9
COc1ccccc1-n1nnnc1SCC(=O)NC1CC1,1.5,3.9,-10.5,-6.2,1.9
CC(=O)N1c2ccccc2C(=O)C1N1CCN(c2ccccc2)CC1 (stereo not drawn),3.6,-3.9,6.3,nt,21.5
COc1ccc(S(=O)(=O)N2CCOCC2)cc1NC(=O)c1ccc2c(c1)OCO2,2.2,-7.1,53.5*,-11.0,0.8
CC1(C)CC(NC(=O)c2sc3cc(Cl)ccc3c2Cl)CC(C)(C)N1,8.2,-9.7,2.8,-12.9,-37.4*
Cc1ccc(S(=O)(=O)N2CCOCC2)cc1NC(=O)COC(=O)CCn1c(C)csc1=O,4.5,-0.9,-1.3,-17.8,-4.4
O=C(CSc1nnc(Cn2c(=O)sc3ccccc32)n1-c1ccccc1)N1CCOCC1,6.8,-2.8,11.7,-8.6,-6.1
CC(C)CC1OC(C(C)C)Cc2[nH]c(=S)[nH]c(=O)c21 (stereo not drawn),nt,nt,-3.8,-50.7*,nt
Cc1c(C(=O)Nc2ccc(F)cc2F)oc2ccc3c(c12)C(=O)CC(C)(C)O3,3.2,-4.7,8.2,nt,4.5
C/C(=N\OCC(=O)OCC(=O)Nc1cc(S(C)(=O)=O)ccc1Cl)c1ccc2c(c1)OCO2,5.1,-0.5,-1.8,-2.5,-14.4
CCOC(=O)N1CCN(C(=O)c2cnn3c(C)c(Cc4ccc(C)cc4)c(C)nc23)CC1,0.7,-0.3,5.5,1.4,-9.8
Cc1ccc(N(CC(O)CN2CCCCC2)S(=O)(=O)c2ccccc2)cc1 (stereo not drawn),3.5,3.7,-19.1,-77.1*,-16.5
O=C(NC1CCN(Cc2ccccc2)CC1)c1ccccc1OCc1ccccc1,0.4,-10.1,-22.8,-99.1*,-26.8
COC(=O)c1cc(-c2ccc(S(=O)(=O)N3CCCC(C)C3)cc2)c(C(F)(F)F)s1 (stereo not drawn),2.4,-11.9,-6.6,-12.2,-40.8*
Cc1ccc(CNC(=O)c2ccc3c(=O)c(O)c(-c4ccc(C)cc4)[nH]c3c2)cc1,8.1,-7.8,-29.3,0.0,-40.6*
Nc1nnnn1-c1ccccc1,nt,nt,9.2,nt,nt
CCN(c1ccc(OC)cc1)S(=O)(=O)c1ccc(-c2ccc(=O)[nH]n2)o1,7.9,4.8,-5.4,-8.5,-41.4*
SMILES,D1 ag,D1 potentiator,DRD3 agonist,D3 antag,D1 antag
CCc1ccc(-c2[nH]nc3nc(-c4cc(OC)ccc4OC)cc(C(=O)O)c23)cc1,7.2,-1.2,-10.7,nt,-1.2
Cc1ccc(Cl)cc1N1CCN(C(=O)c2ccc(NC3=NC4CS(=O)(=O)CC4S3)cc2)CC1 (stereo not drawn),3.9,-5.3,-17.2,7.0,-44.0*
COc1ccccc1C(O)c1ncc(-c2cccc3ccccc23)[nH]1 (stereo not drawn),nt,nt,-16.8,-56.7*,nt
CCOC(=O)Cn1nnnc1CN(Cc1ccccc1)Cc1cc2cc(CC)ccc2[nH]c1=O,1.7,-4.6,3.3,-9.1,-39.2*
CCOc1ccc(N(C)c2ccc(/C=C3/SC(=S)NC3=O)cc2)cc1,133.4*,-5.2,-7.1,0.0,-11.6
Cn1nc(-c2ccccc2)c(C#N)c1Sc1cccc(Cl)c1,88.3*,-3.6,-19.4,-22.6,-22.4
COC(=O)c1ccc(OCC2c3cc(OC)c(OC)cc3CCN2C(=O)Cc2ccc(OC)c(OC)c2)cc1 (stereo not drawn),-2.5,0.1,4.2,nt,-14.6
O=C(O)CSCC(=O)N(Cc1ccccc1)c1nc(-c2ccccc2)c(-c2ccccc2)s1,8.8,-15.2,-2.1,-11.8,-39.4*
COc1cc(NC(=O)C(OC(=O)CNC(=O)c2ccccc2)c2ccccc2)cc(OC)c1 (stereo not drawn),2.0,10.9,nt,nt,21.5
COc1cccc2sc3cc(C#CC4(O)CCCCC4)ccc3c(=O)c12,nt,nt,63.4*,203.2,nt
O=C(c1cccc(S(=O)(=O)N2CCOCC2)c1)N1CCC(Cc2ccccc2)CC1,3.2,2.9,0.7,-13.5,4.8
Cc1noc(C)c1-c1ccc2ncnc(NCc3cccc(-c4ccccc4)c3)c2c1,15.9,-6.5,nt,nt,-33.9*
CCOc1ccc(CCN2C(=O)C(=O)N([C@@H](Cc3ccccc3)CN3CCC[C@H]3CN3C(=O)C(=O)NC[C@@H]3Cc3ccccc3)C[C@@H]2CC(C)C)cc1,nt,nt,-10.2,1.5,nt
Nc1cc(C(Cl)=C(Cl)Cl)c(S(N)(=O)=O)cc1S(N)(=O)=O,-0.3,-6.7,3.9,22.4,-32.5*
CC(C)C(C(=O)Nc1ccncc1)c1ccc(Cl)cc1 (stereo not drawn),50.8*,0.2,5.6,-18.8,-7.1
COc1ccc(NC(=O)c2nnn(-c3ccc(C(C)C)cc3)c2C)c(OC)c1,0.4,1.9,15.2,nt,-1.3
C[C@@H]1CCCCO[C@H](CN(C)C(=O)Nc2ccc(F)cc2)[C@@H](C)CN([C@H](C)CO)C(=O)c2cc(N(C)C)ccc2O1,nt,nt,-2.6,1.4,nt
CC(C)(C)c1cc[n+](-c2[nH]c(=O)sc2/C=N/NC([S-])=Nc2ccccc2)cc1,90.5*,-1.9,-0.7,-8.1,4.3
O=C(O)CCC/C=C\C[C@@H]1[C@@H](/C=C/[C@@H](O)COc2cccc(C(F)(F)F)c2)[C@H](O)C[C@@H]1O,nt,nt,2.2,nt,nt
CCC(=O)c1ccc(OCC(O)CN2CCN(c3ccccn3)CC2)cc1 (stereo not drawn),4.2,11.4,91.0*,-19.6,-10.0
O=[N+]([O-])c1ccc2c(c1)C(N1CCN(CCO)CC1)Cc1ccc(F)cc1S2 (stereo not drawn),nt,nt,-20.5,-106.1*,nt
COc1cc(/C=C2\SC(=S)N(CCC(=O)Nc3ccccc3)C2=O)cc(OC)c1OC,45.5*,0.3,0.6,10.9,5.9
